Structures are written as SMILES. Among all 420,000 compounds or so, about 50,000 (12%) were called active. About 26% were inconclusive and are not listed. The call rests on the fitted dose curve; in most records, active means well fitted inhibition curve with a large enough effect; inconclusive means small, poorly fitted or top-dose-only effect; inactive means flat fitted curve, though single readings scatter. The list comes from a sample in which actives are over-represented; it also holds similar structures and randomly drawn compounds. Entries that show only a call come without a potency.
Potency means the concentration at half of the fitted maximal effect.

This assay is described as follows: qHTS for Inhibitors of human tyrosyl-DNA phosphodiesterase 1 (TDP1): qHTS in cells in presence of CPT. Further: nearly all actives have a fitted effect of over 55% in size. As to conditions: chicken DT40 Tdp1-/-;hTDP1 cells + 20 nM CPT, ATP luminescence, 48 h; series mostly up to 46.2 µM. In a few lines:
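Chicken DT40 Tdp1-/- cells stably complemented with human TDP1 were seeded at 400 cells/well in medium containing 20 nM camptothecin, exposed to pin-transferred compounds, and grown at 37 °C for at least 48 hr. Viability was read as ATP luminescence.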
(In general: In qHTS, concentration-response curves come from the screen itself.)
Regarding `O=C(O)c1ccccc1-c1ccccc1C(=O)Nc1ccccc1Br`, the Potency entry is “inactive”. In the case of `CCOc1cccc(-c2nn3c(-c4ccccn4)nnc3s2)c1` it was “inactive”. Consider `CCc1ccccc1NC(=O)c1ccc(F)c(S(=O)(=O)NC2CCCCCC2)c1`, for which the Potency entry was “inactive”.

Take `CCOC(=O)CC(=O)CSc1nc(-c2ccccc2)cc(-c2ccc(Cl)cc2)c1C#N`: the Potency result is “inactive”. In the case of `CCN(CC(=O)NC(C)C)C(=O)c1cc(S(=O)(=O)N2CCCCC2)ccc1N1CCCCC1` it was “inactive”. Take `COc1cccc(NC(=O)COc2cccnc2[N+](=O)[O-])c1`: the Potency result is “inactive”.

As for `Cc1nn(Cc2ccc(F)cc2)c(C)c1NC(=O)c1cc(CC(C)C)on1`, the Potency was 20.6 µM (active). In the case of `CCOc1ccc(N2CC(c3nc4ccccc4n3CCOc3ccc(OC)cc3)CC2=O)cc1` (centres undefined) it was 20.6 µM (active).

Turning to `NS(=O)(=O)c1ccc(NC(=O)COC(=O)c2ccc(Cl)nc2)cc1`, the Potency result was “inactive”.

For `CCCCN(C)CCCNC(=O)CN1N=C(c2ccc(OC)cc2)CCC1=O`, the Potency result is “inactive”. Turning to `Cc1ccc(NC(=O)CSc2nc3c([nH]c4ccccc43)c(=O)n2-c2ccccc2)cc1Cl`, the Potency was 11.6 µM (active). In the case of `Cc1c(-c2cccc(NC(=O)C(C)(C)C)c2)nc2ncccn12`, the Potency entry was “inactive”.

For `Cc1ccc(S(=O)(=O)CCC(=O)OCc2ccccc2)cc1`, the Potency result was “inactive”. In the case of `CC(C)C(NC(=O)c1c(F)cccc1F)C(=O)NCc1ccncc1` (centres undefined) it was “inactive”.

Turning to `CC(=O)c1ccc(N2CCN(CC(=O)Nc3ccccc3N3CCOCC3)CC2)cc1`, the Potency was 14.6 µM (active). In the case of `CCN(CC)C(=O)CSc1nc2ccccc2o1` it was “inactive”.

As for `COc1ccc(/C(C)=N/NC(=O)c2ccc3nc[nH]c3c2)cc1`, the Potency result was “inactive”. For `O=C(NCC1Cc2cc(F)cc(-c3cnccn3)c2O1)C1COc2ccccc2O1` (centres undefined), the Potency result is “inactive”. In the case of `Fc1ccc(/C=N/n2c(COc3ccccc3)n[nH]c2=S)cc1` it was “inactive”; in that of `O=C(Cc1ccccc1)n1nc(-c2ccccc2)nc1NCc1ccco1`, “inactive”. With `Cc1ccccc1-c1ccc2c(c1)O[C@@H](CN(C)Cc1ccc(C(=O)O)cc1)[C@@H](C)CN([C@H](C)CO)S2(=O)=O`, the Potency entry is “inactive”. On to `CC(=O)CSc1nc(CCc2ccccc2)c(C#N)c(=O)[nH]1`, for which the Potency result was “inactive”.

For the compound `CSc1ncnc2c1ncn2CCCNCC(C)c1ccccc1` (centres undefined), the Potency result was “inactive”. In the case of `O=C(Cn1cc(SCc2cccc(Cl)c2)c2ccccc21)N1CCCCC1` it was 18.4 µM (active); in that of `O=C(CN1C(=O)NC2(CCCCCC2)C1=O)NCc1cccs1`, “inactive”. Consider `CC(=O)c1ccc(S(=O)(=O)NCCC(=O)N2CCN(c3ccccn3)CC2)cc1`, for which the Potency entry is “inactive”.

Consider `CCOC(=O)[C@H]1[C@H]2COc3cc(OC)ccc3[C@@H]2N2C(=O)N(c3ccc(Br)cc3)C(=O)[C@@]12C`, for which the Potency was 25.9 µM (active). In the case of `Cc1ccc(C(=O)O)cc1NC(=O)c1ccc(Cn2nc(C)c(Cl)c2C)o1` it was “inactive”; in that of `Cc1c(CNCCc2ccccc2)c(C(=O)O)c(C)n1-c1ccccc1`, “inactive”. In the case of `O=C(COC(=O)c1ccc(F)cc1)Nc1ccc2c(c1)OCO2` it was “inactive”. In the case of `CN1C(=O)/C(=C/C=C2\SCCN2C)OC1=S` it was “inactive”.

For the compound `CC(C)Cn1c(SCC(=O)Nc2ccc(Cl)cc2F)nc(O)cc1=O`, the Potency result is “inactive”. In the case of `COc1ccc(C)cc1Nc1nc(C)nc2c1oc1ccccc12` it was “inactive”; in that of `CCOC(=O)c1sc(NC(=O)C(CC)Sc2nccn2C)nc1C` (centres undefined), “inactive”. On to `CCn1c(C)nc2cc(C(=O)NNS(=O)(=O)c3ccc(C)cc3C)ccc21`, for which the Potency result was “inactive”. In the case of `COc1cc(/C=N/NC(=O)c2cc(-c3ccccc3C)nc3ccccc23)cc(OC)c1O` it was 5.8 µM (active); in that of `O=S(=O)(Nc1ccc(-c2ccc(N3CCOCC3)nn2)cc1)c1cc(Cl)ccc1Cl`, “inactive”; in that of `Cc1ccccc1C1=N/C(=C/c2cccnc2)C(=O)O1`, “inactive”. In the case of `COc1cc(NC(=O)CSc2nc3nc(C)c(Cc4ccc(C)cc4)c(C)n3n2)cc(OC)c1OC` it was 13 µM (active); in that of `Cc1nc2ccccc2c(C(=O)O)c1-c1ccccn1`, “inactive”; in that of `COc1ccc(CCN2CC(C(=O)OCC(=O)NCc3ccccc3Cl)CC2=O)cc1OC` (centres undefined), “inactive”. Consider `Cc1cc(NC(=O)c2ccccc2C)no1`, for which the Potency entry is “inactive”. In the case of `COc1ccc(S(=O)(=O)NCC2CCCN(C(=O)c3occc3C)C2)cc1` (centres undefined) it was “inactive”; in that of `COc1ccc(C(=O)Cc2cnn(-c3ccccc3)c2)c(O)c1`, “inactive”; in that of `COC(=O)c1ccccc1NC(=S)NC(=O)c1ccccc1F`, “inactive”. Regarding `CC(C)(C)C(=O)CSc1nc2ccccc2o1`, the Potency entry is “inactive”. As for `O=c1[nH]c(=O)n(Cc2ccco2)c2c1C(C(F)(F)F)(C(F)(F)F)N=C(c1ccco1)N2`, the Potency entry is “inactive”. In the case of `COn1c(-c2ccc(Cl)cc2Cl)nc2ncccc21` it was “inactive”. In the case of `COc1ccc(S(=O)(=O)N2CCOCC2)cc1NC(=O)Cc1coc2cc(C)ccc12`, the Potency entry is “inactive”. In the case of `CN(CC(=O)Nc1cccc(F)c1)CC(=O)Nc1cccc([N+](=O)[O-])c1` it was “inactive”; in that of `CCOC1=C2[C@H]([C@H]3C(=O)N(c4ccccc4)C(=O)[C@H]3C1)[C@@H](c1ccccc1)N(S(=O)(=O)c1ccc(C)cc1)[C@H]2c1ccccc1`, “inactive”. In the case of `Cc1cccc(Cn2c(=O)n(CCC(=O)NCCc3ccc(Cl)cc3)c(=O)c3sccc32)c1` it was “inactive”; in that of `CN(C(=O)COc1nnc(-c2cccs2)c(-c2cccs2)n1)c1ccccc1`, 23.1 µM (active). In the case of `CCOc1ccccc1C(=O)NCCCn1ccnc1` it was “inactive”.

`CC(C=Cc1ccccc1)=NNS(=O)(=O)c1ccc([N+](=O)[O-])cc1`: the Potency result is “inactive”. As to `CC(=O)c1ccc(-c2cnc3c(NC=O)cc(-c4cccc(NS(C)(=O)=O)c4)cn23)cc1`, the Potency was 23.1 µM (active). In the case of `CCc1c(C)nc(SCC(=O)NC2CCCC2)[nH]c1=O` it was “inactive”; in that of `CCN(CC(=O)Nc1c(F)cccc1F)C(=O)c1cnc(C)cn1`, “inactive”; in that of `COc1ccccc1CNC(=O)C(=O)NCC(c1cccs1)S(=O)(=O)c1cccs1` (centres undefined), “inactive”. Regarding `CC(C)=CCC/C(C)=C/C(=O)O`, the Potency entry was “inactive”. In the case of `O=C(CCNS(=O)(=O)c1ccccc1)NCCSc1ccc(Br)cc1` it was “inactive”; in that of `COC(=O)[C@@H]1CC(O)CN1C(=O)C12CC3CC(CC(C3)C1)C2` (some centres undefined), “inactive”.

Consider `CCCN(CCC)c1ccc(C(O)c2nnc(-c3ccccc3)o2)cc1` (centres undefined), for which the Potency entry is “inactive”.

With `CC(=O)c1sc(N)nc1C`, the Potency entry is “inactive”.

Take `Cc1onc(-c2ccccc2Cl)c1C(=O)OCc1nnc(-c2ccccc2)o1`: the Potency is 18.4 µM (active). Turning to `COCC(C)n1c(SCC(=O)NC2CCCCC2C)nc2ccccc2c1=O` (centres undefined), the Potency result was “inactive”.

In the case of `Cc1ccc(C(=O)CSc2nnc(Cn3nnc4ccccc43)n2C)cc1`, the Potency entry is “inactive”. In the case of `Cc1[nH]c(=O)c(C(=O)/C=C/c2ccccc2)c2c1CCCC2` it was 5.8 µM (active); in that of `NNc1nnc(Cc2ccncc2)c2ccccc12`, “inactive”; in that of `N=c1c2c(-c3ccccc3)c(-c3ccccc3)n(Cc3ccccc3)c2ncn1CCCO`, 10.3 µM (active).

Consider `Cc1noc(C)c1NC(=O)Nc1cccc2c1O[C@H](CN(C)S(=O)(=O)c1c(C)noc1C)[C@@H](C)CN([C@H](C)CO)C2=O`, for which the Potency entry is “inactive”. In the case of `Cc1cc(O)ccc1NC1=CC(=O)CC(C)(C)C1` it was “inactive”. On to `CCCOC(=O)c1c(NC(=O)c2cc3nc(-c4ccc(OC)cc4)cc(C(F)(F)F)n3n2)sc2c1CCCC2`, for which the Potency result was “inactive”.

Turning to `COc1cc(/C=N\NC(=O)CNC(=O)c2cccc([N+](=O)[O-])c2)ccc1O`, the Potency result is “inactive”.

On to `O=C(CN1C(=O)c2cccnc2Oc2ccc(Cl)cc21)NCCc1ccccc1`, for which the Potency entry was “inactive”.

For `Cc1ccc(S(=O)(=O)N2[C@@H](c3ccc(Br)cc3)C(C(=O)O)=C[C@H]2CC2CCCC2)cc1`, the Potency entry was “inactive”.

For `O=C(C[C@H]1C[C@H](C(=O)N2CCOCC2)[C@@]2(CCC3CCCC3)c3[nH]c4ccc(Cl)cc4c3CCN2C1=O)NCc1ccco1`, the Potency is 20.6 µM (active). In the case of `Cc1ccc(OCc2nc3ccccc3n2C)cc1` it was “inactive”; in that of `NS(=O)(=O)c1ccc2nc(NC(=O)COc3ccccc3)sc2c1`, “inactive”; in that of `CC(=O)N1CC(C)c2scc(C)[n+]2-c2ccccc21` (centres undefined), “inactive”. In the case of `CCOc1ccc(NC(=O)C(CC(C)C)N2Cc3ccccc3C2=O)cc1` (centres undefined) it was “inactive”; in that of `COC(=O)c1sccc1NC(=O)CCC1CCCC1`, “inactive”; in that of `Cc1cc(C(=O)NC2CCCc3c2cnn3-c2cccc(C)c2C)c(C)o1` (centres undefined), 13 µM (active). In the case of `O=C(O)c1cccc(NC(=O)c2cc(-c3cccc(Cl)c3)nc3ccccc23)c1`, the Potency result is “inactive”.

In the case of `CCOCCCN1C(=O)C2C(C(=O)Nc3ccc(OCC)cc3)C3C=CC2(O3)C1C(=O)NC1CCCCC1` (centres undefined), the Potency entry is “inactive”. As to `COc1ccc(-c2cc(C(=O)N3CCN(c4ccc(F)cc4)CC3)no2)cc1`, the Potency result was “inactive”. With `COc1cc(NC(=O)CSC(=S)N2CCCC2)c(OC)cc1Cl`, the Potency was 29.1 µM (active). In the case of `O=C(NCCCn1ccnc1)C(=O)c1cn(CC(=O)N2CCCCCC2)c2ccccc12` it was “inactive”.

With `O=C(COC(=O)C12CC3CC(CC(O)(C3)C1)C2)NC12CC3CC(CC(C3)C1)C2`, the Potency entry is “inactive”. In the case of `COC(=O)c1ccc(CNC(=O)Cn2cc(C)c(=O)[nH]c2=O)cc1` it was “inactive”. In the case of `CCOC(=O)c1[nH]ncc1CN1CCCC(C(=O)c2ccc(OC)cc2C)C1` (centres undefined) it was “inactive”; in that of `CCCCN1CC(COCc2ccccc2)OCCS1(=O)=O` (centres undefined), “inactive”; in that of `Cc1ccc(C(=O)NCC(=O)OCC(=O)Nc2cccc(S(=O)(=O)N3CCCC3)c2)cc1C`, “inactive”.

For the compound `COc1ccc(-c2noc(CSc3ccc(C)cc3)n2)cc1`, the Potency result was “inactive”. Regarding `O=C(CN(c1cc(C(F)(F)F)ccc1Cl)S(=O)(=O)c1ccccc1)NCc1cccnc1`, the Potency was 20.6 µM (active). In the case of `Cc1ccc2nc(COc3cccc(NC(=O)Nc4ccc(C)c(Cl)c4)c3)cc(=O)n2c1` it was “inactive”; in that of `COc1ccc([N+](=O)[O-])cc1NC(=O)CC1SC(=Nc2cccc(C)c2C)N(/N=C(\C)c2ccc(C)cc2)C1=O` (centres undefined), “inactive”. In the case of `CCOc1ccc(OCc2cccc(C(=O)N(CC)CC)c2)cc1` it was 20.6 µM (active); in that of `COc1ccc(NC(=O)N2CCCC(C(=O)Nc3ccccc3OC)C2)cc1` (centres undefined), “inactive”.

The values above are taken from PubChem BioAssay AID686979 (National Center for Advancing Translational Sciences (NCATS), 2013).
